Records with an inconclusive call do not appear. The source made the active and inactive calls. Unless noted, calls come from the whole dose curve; as a rule, active = well fitted curve in the direction sought with a large enough effect in the repeat runs; inconclusive = weak or mixed curves; inactive = no such curve, though single readings can be large; an effect the other way counts as inactive or inconclusive.
Tests used:
[1] = qHTS assay for small molecule agonists of the p53 signaling pathway (AID 651631; calls by dose curve; note: nearly all actives have a fitted effect of over 15% in size; note: potency is the fitted concentration of half-maximal effect)
In short: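 Testing took place in human colorectal HCT-116 cells with stable p53RE-driven beta-lactamase. After 16 h of compound exposure at 37 °C, a FRET substrate was added and fluorescence recorded 2 h later.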

[2] = qHTS assay for small molecules that induce genotoxicity in human embryonic kidney cells expressing luciferase-tagged ATAD5 (AID 651632); note: nearly all actives have a fitted effect of over 15% in size
In short: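 Increased luciferase signal from ATAD5-tagged reporter cells indicates DNA-damage-driven ATAD5 induction. HEK293T cells are treated for 16 hr at 37C before detection with Amplite.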

[3] = qHTS assay for small molecule agonists of the p53 signaling pathway - cell viability (AID 651633; calls by dose curve; note: series mostly up to about 83 µM; nearly all actives have a fitted effect of over 30% in size)
In short: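 p53RE-bla cells were treated with compound for 16 hours at 37 C. Cytotoxicity was then measured as CellTiter-Glo luminescence after 30 min at room temperature.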

[4] = qHTS assay for small molecules that induce genotoxicity in human embryonic kidney cells expressing luciferase-tagged ATAD5 - cell viability (AID 651634; calls by dose curve; note: nearly all actives have a fitted effect of over 25% in size; note: potency is the fitted concentration of half-maximal effect)
In short: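 Cytotoxicity counterscreen in HEK293T cells bearing an ATAD5-luciferase reporter: live-cell protease activity measured by CellTiter-Fluor fluorescence after 15.5 hr compound exposure.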

[5] = qHTS assay for small molecule disruptors of the mitochondrial membrane potential - cell viability (AID 720634; calls by dose curve; note: nearly all actives have a fitted effect of over 20% in size; note: potency is the fitted concentration of half-maximal effect;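 for activity change, negative = cytotoxicity: human HepG2 liver cancer cells; series mostly up to about 83 µM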)
In short: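 After overnight attachment at 37 C, HepG2 cells received compound or DMSO vehicle for 1 hr. Viability is then taken from ATP-driven luminescence following a 30 min room-temperature CellTiter-Glo step.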

[6] = qHTS assay for small molecule disruptors of the mitochondrial membrane potential (AID 720635); note: potency is the fitted concentration of half-maximal effect
In short: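 HepG2 cells exposed to compound 1 hr at 37C, then Mito-MPS dye 30 min. Ratio read of aggregate (540/590 nm) versus monomer (490/535 nm) fluorescence.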

[7] = qHTS assay to test for compound auto fluorescence at 590 nm (red) in HepG2 cells (AID 720674)
In short: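 HepG2 cells, 2,000 per well in MEM with 10% FBS, attached overnight at 37 C, then got 23 nL compound or DMSO. After 1 hr at 37 C, 5% CO2, red fluorescence was read at 540/590 nm against Rose Bengal sodium as reference.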

[8] = qHTS assay to test for compound auto fluorescence at 535 nm (green) in HepG2 cells (AID 720675)
[9] = qHTS assay to test for compound auto fluorescence at 460 nm (blue) in HEK293 cells (AID 720678)
In short: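 HEK293 cells (2,000/well, medium with 10% dialyzed FBS) attached 4-5 hr, then exposed to compound overnight at 37C, 5% CO2. Blue fluorescence read at 405/460 nm, with triamterene as reference fluorophore.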

[10] = qHTS assay to test for compound auto fluorescence at 590 nm (red) in HEK293 cells (AID 720679)
In short: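 HEK293 cells (2,000/well, 10% dialyzed FBS) attached 4-5 hr, then dosed with compound or DMSO and incubated overnight at 37C, 5% CO2. Red fluorescence read at 540/590 nm, Rose Bengal sodium as reference fluorophore.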

[11] = qHTS assay to test for compound auto fluorescence at 535 nm (green) in HEK293 cells (AID 720680)
[12] = qHTS assay to test for compound auto fluorescence at 460 nm (blue) in HEK293 cell free culture (AID 720681)
In short: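 Compounds were added to cell-free DMEM with 10% FBS and fluorescence read directly. The blue channel used 405 nm excitation and 460 nm emission, with triamterene as the reference fluorophore.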

[13] = qHTS assay to test for compound auto fluorescence at 590 nm (red) in HEK293 cell free culture (AID 720683)
In short: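 Cell-free wells of DMEM with 10% FBS received compound, and intrinsic fluorescence was read at excitation/emission 540/590 nm. Values expressed as equivalence to Rose Bengal sodium.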

[14] = qHTS assay to test for compound auto fluorescence at 590 nm (red) in HepG2 cell free culture (AID 720684)
In short: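 Compounds are added to culture medium (MEM, 10% FBS) lacking cells, then fluorescence is read at excitation 540 nm, emission 590 nm, with Rose Bengal sodium as the equivalency standard.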

[15] = qHTS assay to test for compound auto fluorescence at 535 nm (green) in HepG2 cell free culture (AID 720686)
[16] = qHTS assay to test for compound auto fluorescence at 460 nm (blue) in HepG2 cells (AID 720687)
In short: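 HepG2 cells in MEM with 10% FBS, attached overnight at 37 C, were exposed to compound or DMSO for 1 hr at 37 C, 5% CO2. Blue fluorescence was read at 405/460 nm, with triamterene as reference fluorophore.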

[17] = qHTS assay to test for compound auto fluorescence at 535 nm (green) in HEK293 cell free culture (AID 720682)
In short: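 DMEM + 10% FBS, cell-free; cpd or DMSO pinned in; Ex485/Em535 read; output as fluorescein-equivalent signal.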

[18] = qHTS assay to test for compound auto fluorescence at 460 nm (blue) in HepG2 cell free culture (AID 720685)
In short: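 Compound (23 nL) or DMSO pinned into cell-free MEM with 10% FBS; blue fluorescence read at 405/460 nm excitation/emission, expressed as auto-fluorescence equivalency to triamterene.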

[19] = target: Glucocorticoid receptor (Homo sapiens) (UniProt P04150); test: qHTS assay to identify small molecule agonists of the glucocorticoid receptor (GR) signaling pathway (AID 720691; active = well fitted activation curve with a large enough effect in the signal ratio in the repeat runs, not every such curve was filed as active; the % refers to the signal ratio)
In short: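 Agonist mode in a HeLa line carrying a GRE-controlled beta-lactamase reporter. Compounds act for 18 h at 37 C before a 2 h room-temperature FRET substrate step and fluorescence reading.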

[20] = target: Glucocorticoid receptor (Homo sapiens) (UniProt P04150); test: qHTS assay to identify small molecule antagonists of the glucocorticoid receptor (GR) signaling pathway (AID 720692; active = well fitted inhibition curve with a large enough effect in the signal ratio in the repeat runs, not every such curve was filed as active; the % refers to the signal ratio)
In short: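 Cells plated, rested 4 h at 37 C/5% CO2; compounds in DMSO pin-transferred; dexamethasone added to 5 nM final; 18 h at 37 C; B/G FRET substrate added, 2 h room temperature; fluorescence measured.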
% is set by controls: 0 for no effect and ±100 for the full control effect.

Glucocorticoid receptor (Homo sapiens), sequence (P04150 whole entry, looked up): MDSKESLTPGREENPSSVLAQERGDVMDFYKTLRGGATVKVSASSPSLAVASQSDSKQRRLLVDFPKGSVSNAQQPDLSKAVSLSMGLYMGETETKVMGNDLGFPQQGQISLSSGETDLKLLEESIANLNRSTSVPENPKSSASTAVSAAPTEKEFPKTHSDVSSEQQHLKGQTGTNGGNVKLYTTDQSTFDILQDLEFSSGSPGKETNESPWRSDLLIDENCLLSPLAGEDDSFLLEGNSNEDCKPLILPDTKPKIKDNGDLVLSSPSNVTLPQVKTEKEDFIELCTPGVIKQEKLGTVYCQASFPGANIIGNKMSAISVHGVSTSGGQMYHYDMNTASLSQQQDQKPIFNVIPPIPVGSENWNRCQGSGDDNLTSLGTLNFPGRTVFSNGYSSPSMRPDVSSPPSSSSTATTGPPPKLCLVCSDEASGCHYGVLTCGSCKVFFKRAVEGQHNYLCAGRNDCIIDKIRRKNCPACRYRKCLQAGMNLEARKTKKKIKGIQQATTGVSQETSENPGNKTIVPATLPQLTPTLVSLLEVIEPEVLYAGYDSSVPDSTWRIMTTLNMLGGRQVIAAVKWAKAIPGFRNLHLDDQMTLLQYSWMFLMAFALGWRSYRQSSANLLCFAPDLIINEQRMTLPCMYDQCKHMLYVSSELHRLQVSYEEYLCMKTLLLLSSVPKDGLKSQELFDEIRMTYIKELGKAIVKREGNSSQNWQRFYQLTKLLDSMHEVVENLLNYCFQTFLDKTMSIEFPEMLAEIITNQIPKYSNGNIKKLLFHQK

Cc1ccc(C(=O)O)cc1
inactive: Potency [1] | Potency [2] | Potency [3] | Potency [4] | Potency [5] | Potency [6] | Potency [7] | Potency [8] | Potency [9] | Potency [10] | Potency [11] | Potency [12] | Potency [13] | Potency [14] | Potency [15] | Potency [16]

COCCOc1cc2cc(C(=O)NC3CCN(C(C)C)CC3)n(CC(=O)Nc3ccc(Cl)cn3)c2cn1
inactive: Potency [1] | Potency [2] | Potency [3] | Potency [4] | Potency [5] | Potency [6] | Potency [7] | Potency [8] | Potency [9] | Potency [10] | Potency [11] | Potency [12] | Potency [17] | Potency [13] | Potency [14] | Potency [18] | Potency [16] | Potency [19] | Potency [20]

C=Cc1ccccc1C=C
inactive: Potency [1] | Potency [2] | Potency [3] | Potency [4] | Potency [5] | Potency [6] | Potency [7] | Potency [8] | Potency [9] | Potency [10] | Potency [11] | Potency [12] | Potency [17] | Potency [13] | Potency [14] | Potency [15] | Potency [16] | Potency [19] | Potency [20]

CCCCOC(=O)CC
inactive: Potency [1] | Potency [2] | Potency [3] | Potency [4] | Potency [5] | Potency [6] | Potency [7] | Potency [8] | Potency [9] | Potency [10] | Potency [11] | Potency [12] | Potency [17] | Potency [13] | Potency [14] | Potency [18] | Potency [16] | Potency [19] | Potency [20]

O=[N+]([O-])c1ccc(O)cc1C(F)(F)F
active: Potency [1] 27.3 µM | Potency [4] 27.3 µM | Potency [5] 5.45 µM | Potency [6] 3.44 µM
inactive: Potency [2] | Potency [3] | Potency [7] | Potency [8] | Potency [9] | Potency [10] | Potency [11] | Potency [12] | Potency [17] | Potency [13] | Potency [14] | Potency [15] | Potency [16] | Potency [19]

CCCCOC(=O)CO
inactive: Potency [1] | Potency [2] | Potency [3] | Potency [4] | Potency [5] | Potency [6] | Potency [7] | Potency [8] | Potency [9] | Potency [10] | Potency [11] | Potency [12] | Potency [17] | Potency [13] | Potency [14] | Potency [18] | Potency [15] | Potency [19] | Potency [20]

c1ccsc1
inactive: Potency [1] | Potency [2] | Potency [3] | Potency [4] | Potency [5] | Potency [6] | Potency [7] | Potency [8] | Potency [9] | Potency [10] | Potency [11] | Potency [17] | Potency [13] | Potency [14] | Potency [15] | Potency [16]

c1ccc(SSc2ccccc2)cc1
inactive: Potency [1] | Potency [2] | Potency [3] | Potency [4] | Potency [5] | Potency [6] | Potency [7] | Potency [8] | Potency [9] | Potency [10] | Potency [11] | Potency [17] | Potency [13] | Potency [14] | Potency [18] | Potency [15] | Potency [16] | Potency [19]

Cc1nc2n(c(=O)c1CCN1CCC(c3noc4cc(F)ccc34)CC1)CCCC2
inactive: Potency [1] | Potency [2] | Potency [3] | Potency [4] | Potency [5] | Potency [6] | Potency [7] | Potency [8] | Potency [9] | Potency [10] | Potency [11] | Potency [17] | Potency [13] | Potency [14] | Potency [18] | Potency [19] | Potency [20]

CC1=Nc2ccccc2C1(C)C
inactive: Potency [1] | Potency [2] | Potency [3] | Potency [4] | Potency [5] | Potency [6] | Potency [7] | Potency [8] | Potency [9] | Potency [10] | Potency [11] | Potency [17] | Potency [13] | Potency [14] | Potency [18] | Potency [16] | Potency [19]

C=CCn1c(=O)n(CC=C)c(=O)n(CC=C)c1=O
inactive: Potency [1] | Potency [2] | Potency [3] | Potency [4] | Potency [5] | Potency [6] | Potency [7] | Potency [8] | Potency [9] | Potency [10] | Potency [11] | Potency [17] | Potency [13] | Potency [14] | Potency [18] | Potency [15] | Potency [19]

O=C(O)O
inactive: activation [1] -6.09% [at 8.3 µM] | activation [2] 4.66% [at 8.08 µM] | activity change, negative = cytotoxicity [3] 14.5% [at 8.08 µM] | activity, negative = cytotoxicity [4] 16.8% [at 8.08 µM] | activity change, negative = cytotoxicity [5] 7.92% [at 8.08 µM] | ratio activity, negative = MMP loss [6] 7.15% [at 8.08 µM] | fluorescence, relative to Rose Bengal [7] -0.453% [at 3.72 µM] | fluorescence, % of fluorescein control [8] -0.0364% [at 3.72 µM] | fluorescence, % of triamterene [9] -0.0075% [at 3.72 µM] | fluorescence, % of fluorescent control [10] 0.462% [at 3.72 µM] | fluorescence, % of fluorescein [11] -0.0067% [at 3.72 µM] | fluorescence, % of fluorescent control [12] 0.0957% [at 3.72 µM] | activity change [17] -0.0576% [at 3.72 µM, hits give high values] | fluorescence, % of fluorescent control [13] -0.0236% [at 3.72 µM] | fluorescence, % of Rose Bengal [14] 0.0094% [at 3.72 µM] | fluorescence, % of fluorescent control [18] 0.0077% [at 3.72 µM] | fluorescence, % of fluorescent control [16] -0.0691% [at 3.72 µM] | activation [19] -0.133% [at 6.9 µM] | activity change, negative = inhibition [20] -1.88% [at 7.04 µM]
